Laboratory results from PubChem BioAssay (EPA / NIEHS).
Values joined by “and” are separate entries in the source; they are usually repeats but may differ in a detail not shown here. Equal entries are not always repeated. The source holds several records for some structures; these can differ, active in one and inactive in another. Active and inactive are the calls of the source. Rule for the calls: active = hit-call score of the fitted dose curve at least 0.9, where 1 is the maximum; inactive = score below 0.9.

Each compound was assayed on Collagen III, COL3A1 (gene 1281) (assay: BSK_hDFCGF_CollagenIII: BioMAP Diversity Plus: hDFCGF Assay for Collagen III Biomarker Activity (AID 2283056)). Conditions: primary human foreskin fibroblasts; actives raise or lower the signal.
Method: BSK_hDFCGF is a cell-based, multiplexed-readout assay that uses foreskin fibroblast, a human skin primary cell, with measurements taken at 24 hours after chemical dosing in a 96-well plate.BSK_hDFCGF_CollagenIII is an assay component measured in the BSK_hDFCGF assay. It measures Collagen antibody related to regulation of gene expression using ELISA technology.Data from the assay component BSK_hDFCGF_CollagenIII was analyzed into 1 assay endpoint. This assay endpoint, BSK_hDFCGF_CollagenIII, was analyzed with bidirectional fitting relative to DMSO as the negative control and baseline of activity. Using a type of binding reporter, gain or loss-of-signal activity can be used to understand changes in the signaling as they relate to the gene COL3A1. Furthermore, this assay endpoint can be referred to as a primary readout, because this assay has produced multiple assay endpoints where this one serves a signaling function. To generalize the intended target to other relatable targets, this assay endpoint is annotated to the cell adhesion molecules intended target family, where the subfamily is collagen.
The levels of cell surface (or secreted, indicated by the prefix "s") biomarker endpoints were measured by ELISA. Overt cytotoxicity to cells in confluent adherent cultures (all systems other than the BT system) was assessed by measuring total protein levels using sulforhodamine B (SRB) staining in parallel cultures at the time of biomarker measurements, indicated as SRB endpoints. For proliferation assays for adherent cell types, individual cell types are cultured at sub-confluence and relative cell numbers quantified by SRB staining at time points optimized for each system (48 h: 3C and CASM3C systems; 72 h: BT and HDF3CGF systems; 96 h: SAg system). SRB was performed by staining cells with 0.1% SRB after fixation with 10% TCA and reading wells at 560 nm.Viability and proliferation of PBMC (T cells) was quantified by Alamar Blue reduction for the SAg and BT systems. For PBMC viability (referred to as PBMC Cytotoxicity within the assay endpoint names), cells were plated (75,000/well in a 96-well plate) and then chemical samples added for 1 h before addition of activators, SEB and TSST-1 (20 ng/mL final concentration each). Cells were incubated for 90 h. Then, Alamar Blue (20 uL/well) (Invitrogen, Cat DAL1100) was added for 6 h, and the plates were read with a fluorescence microplate reader at 546/580 nm (excitation/emission). For PBMC proliferation, cells were plated and activated as above but incubated for only 16 h prior to addition of Alamar Blue. Plates were read after 6 h.

Question: For `O=C(O)C(F)(F)C(F)(F)F`, which outcome is on record?
Answer: The outcome was “inactive”.

Question: For `CCCCCCCCCCCCCCCC[N+](C)(C)Cc1ccccc1`, which AC50 is on record?
Answer: The AC50 was 0.666 µM (active).

Question: Which AC50 does the source give for `CO[Si](OC)(c1ccccc1)c1ccccc1` here?
Answer: The AC50 was 32 µM (active).

Question: With `CS(C)(=O)=O` as the compound, how does the outcome read?
Answer: Its outcome is “inactive”.

Question: `C=CC(F)(F)C(F)(F)C(F)(F)C(F)(F)C(F)(F)C(F)(F)C(F)(F)C(F)(F)C=C` was tested. Which outcome did it give?
Answer: The outcome was “inactive”.

Question: With `O=S(=O)(O)C(F)(F)C(F)(F)C(F)(F)C(F)(F)C(F)(F)C(F)(F)C(F)(F)F` as the compound, how does the outcome read?
Answer: Its outcome is “inactive”.

Question: For `FC(F)(F)C(F)(F)C(F)(F)C(F)(F)C(F)(F)C(F)(F)C(F)(F)C(F)(F)CCS`, which outcome is on record?
Answer: Its outcome is “inactive”.

Question: Which outcome does the source give for `FC(F)(F)C(F)(F)C(F)(F)C(F)(F)CCI` here?
Answer: The outcome was “inactive”.

Question: For `FC(F)(F)C(F)(F)C(F)(F)N(C(F)(F)C(F)(F)C(F)(F)F)C(F)(F)C(F)(F)C(F)(F)F`, which outcome is on record?
Answer: The outcome was “inactive”.

Question: `C=CC(=O)OCC(F)(F)C(F)(F)C(F)(F)C(F)(F)C(F)(F)C(F)(F)C(F)(F)F` was tested. Which outcome did it give?
Answer: Its outcome is “inactive”.

Question: For `CCCCC(CC)COP(=O)(O)OCC(CC)CCCC` (stereo not given), which AC50 is on record?
Answer: The AC50 was 26.9 µM (active) and 27.5 µM (active).

Question: For `O=C(O)C(F)(F)C(F)(F)C(F)(F)C(F)(F)C(F)(F)C(F)(F)C(F)(F)C(F)(F)C(F)(F)C(F)(F)C(F)(F)C(F)(F)C(F)(F)F`, which outcome is on record?
Answer: The outcome was “inactive”.

Question: What about the AC50 of the same compound?
Answer: The AC50 was 0.641 µM (active).

Question: How did the AC50 turn out when `OCCCC(F)(F)C(F)(F)C(F)(F)C(F)(F)C(F)(F)C(F)(F)C(F)(F)F` was run?
Answer: Its AC50 is 11.6 µM (active) and 14.6 µM (active).

Question: `C=CC(F)(F)C(F)(F)C(F)(F)C(F)(F)C(F)(F)C(F)(F)C(F)(F)C(F)(F)F` was tested. Which outcome did it give?
Answer: Its outcome is “inactive”.

Question: Which outcome does the source give for `FC(F)(F)C(F)(F)C(F)(F)C(F)(F)C(F)(F)CCI` here?
Answer: Its outcome is “inactive”.

Question: Which outcome does the source give for `CCN(CC)c1ccc2c(C)cc(=O)oc2c1` here?
Answer: Its outcome is “inactive”.

Question: How did the outcome turn out when `CCCCCCCOC(=O)c1ccccc1C(=O)OCCCCCCC` was run?
Answer: The outcome was “inactive”.

Question: Which outcome does the source give for `OCCCC(F)(F)C(F)(F)C(F)(F)F` here?
Answer: Its outcome is “inactive”.

Question: Which outcome does the source give for `CCCCCCCCC(F)(F)C(F)(F)C(F)(F)C(F)(F)C(F)(F)C(F)(F)F` here?
Answer: Its outcome is “inactive”.

Question: How did the outcome turn out when `CCO[Si](CCC(F)(F)C(F)(F)C(F)(F)C(F)(F)C(F)(F)C(F)(F)F)(OCC)OCC` was run?
Answer: Its outcome is “inactive”.

Question: `C=C(C)C(=O)OCC(F)(F)C(F)(F)C(F)(F)C(F)(F)C(F)(F)C(F)(F)C(F)(F)F` was tested. Which outcome did it give?
Answer: Its outcome is “inactive”.

Question: With `CC(CCl)OP(=O)(OC(C)CCl)OC(C)CCl` (stereo not given) as the compound, how does the outcome read?
Answer: Its outcome is “inactive”.

Question: `O=S(=O)(OCCOC(F)(F)F)C(F)(F)F` was tested. Which outcome did it give?
Answer: The outcome was “inactive”.

Question: With `O=C(O)C(F)(F)C(F)(F)OC(F)(F)F` as the compound, how does the outcome read?
Answer: Its outcome is “inactive”.

Question: Which outcome does the source give for `Nc1ccc([N+](=O)[O-])cc1O` here?
Answer: Its outcome is “inactive”.

Question: Which AC50 does the source give for `O=C(O)C(F)(F)C(F)(F)C(F)(F)C(F)(F)C(F)(F)C(F)(F)C(F)(F)C(F)(F)C(F)(F)C(F)(F)C(F)(F)C(F)(F)F` here?
Answer: Its AC50 is 2.45 µM (active) and 896 nM (active).

Question: With `O[Si](c1ccccc1)(c1ccccc1)c1ccccc1` as the compound, how does the AC50 read?
Answer: The AC50 was 7.56 µM (active).

Question: For `O=S(=O)(OCC(F)F)C(F)(F)F`, which outcome is on record?
Answer: Its outcome is “inactive”.

Question: For `NC(=O)C(F)(F)C(F)(F)C(F)(F)C(F)(F)F`, which outcome is on record?
Answer: Its outcome is “inactive”.

Question: `OCC(F)(F)C(F)(F)C(F)(F)C(F)(F)C(F)(F)C(F)(F)F` was tested. Which AC50 did it give?
Answer: Its AC50 is 30 µM (active) and 49.7 µM (active).

Question: How did the outcome turn out when `OCC(F)(F)C(F)(F)C(F)(F)C(F)F` was run?
Answer: The outcome was “inactive”.

Question: For `FC(F)(I)C(F)(F)C(F)(F)C(F)(F)I`, which AC50 is on record?
Answer: Its AC50 is 30 µM (active) and 44.1 µM (active) and 39.5 µM (active).

Question: Which AC50 does the source give for `CCCCCCOC(=O)c1ccccc1O` here?
Answer: Its AC50 is 24.5 µM (active) and 16.9 µM (active).

Question: What does the source list for `O=C(O)C(F)(F)C(F)(F)C(F)(F)C(F)(F)C(F)(F)C(F)(F)C(F)(F)C(F)(F)Cl`?
Answer: outcome: inactive; AC50: 8.33 µM (active)

Question: Which outcome does the source give for `FC(F)(F)C(F)(F)C(F)(F)C(F)(F)C(F)(F)C(F)(F)CCS` here?
Answer: The outcome was “inactive”.

Question: With `C=C(C)C(=O)OCCC(F)(F)C(F)(F)C(F)(F)C(F)(F)C(F)(C(F)(F)F)C(F)(F)F` as the compound, how does the outcome read?
Answer: Its outcome is “inactive”.

Question: `O=C(O)C(F)(OC(F)(F)C(F)(OC(F)(F)C(F)(OC(F)(F)C(F)(F)C(F)(F)F)C(F)(F)F)C(F)(F)F)C(F)(F)F` (stereo not given) was tested. Which outcome did it give?
Answer: The outcome was “inactive”.

Question: For `Cc1ccc(S(=O)(=O)OCC(F)(F)C(F)(F)C(F)(F)C(F)(F)C(F)(F)C(F)F)cc1`, which outcome is on record?
Answer: The outcome was “inactive”.
